Results reported in PubChem BioAssay (NCI).
This is part of a sample that, as a whole, favours compounds with a hit. Of some 83,000 tested, about 20% had one in any assay.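 Interpretation: 100, growth as untreated; towards 0, rising growth inhibition; 0, no net growth; 0 to -100, cell death. Compounds scoring below 10 were considered active.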 A number with no mark means an inactive call. Calls of active or inactive are those of the source.

Key:
Experiment in all cases: NCI-60 one-dose screen, 48 h (100 = growth as untreated, 0 = no growth, -100 = all killed)
Conditions in all cases: 10 µM unless noted
NCI-H23 lung = system: NCI-H23 lung
NCI-H226 lung = system: NCI-H226 lung
NCI-H322M lung = system: NCI-H322M lung
HOP-62 NSCLC = system: HOP-62 NSCLC
NCI-H460 lung = system: NCI-H460 lung
NCI-H522 lung = system: NCI-H522 lung
A549/ATCC NSCLC = system: A549/ATCC NSCLC
786-0 renal = system: 786-0 renal
COLO 205 colon = system: COLO 205 colon
DU-145 prostate = system: DU-145 prostate
K-562 leukemia = system: K-562 leukemia
MALME-3M melanoma = system: MALME-3M melanoma
MDA-MB-231 breast = system: MDA-MB-231 breast
RXF 393 renal = system: RXF 393 renal
SF-268 CNS = system: SF-268 CNS
SF-295 CNS = system: SF-295 CNS
SF-539 CNS = system: SF-539 CNS
UACC-257 melanoma = system: UACC-257 melanoma
M14 melanoma = system: M14 melanoma
HOP-92 NSCLC = system: HOP-92 NSCLC

SMILES	growth (NCI-H23 lung)	growth (NCI-H226 lung)	growth (NCI-H322M lung)	growth (HOP-62 NSCLC)	growth (NCI-H460 lung)	growth (NCI-H522 lung)	growth (A549/ATCC NSCLC)	growth (786-0 renal)	growth (COLO 205 colon)	growth (DU-145 prostate)	growth (K-562 leukemia)	growth (MALME-3M melanoma)	growth (MDA-MB-231 breast)	growth (RXF 393 renal)	growth (SF-268 CNS) [%]	growth (SF-295 CNS)	growth (SF-539 CNS)	growth (UACC-257 melanoma)	growth (M14 melanoma)	growth (HOP-92 NSCLC)
CCOP(=O)(OCC)OC[C@]12CC[C@@H](C)[C@H](C)C1C1=CC[C@@H]3[C@@]4(C)CCCNC(C)(C)[C@@H]4CC[C@@]3(C)[C@]1(C)CC2 (stereo not given in full)	31.7%	62.5%	81.7%	65%	-68.2% (active)	57.2%	18.2%	14.9%	-50.7% (active)	1.04% (active)	-59.7% (active)	20%	39%	16.6%	37.4	18.6%	60.2%	13.4%	-65.7% (active)	
Cc1nc(N)sc1-c1csc(Nc2ccc(C(F)(F)F)cc2)n1	34.4%	37.4%	61.4%	47.3%	25.1%	-56.3% (active)	45.1%	38.6%	19.6%	35.8%	22.5%	10.1%	20.1%	18.3%	49.5	7.89% (active)	27.1%	37.2%	28.4%	
CC(=O)c1cc(C(=O)N2c3ccccc3Sc3ccccc32)n2c1ccc1ccccc12	79.1%	60.4%	89.9%	56%	37.9%	-1.14% (active)	59%	60.6%	40%	75%	23.6%	62%	97.4%	66.9%	67.5	41%	69.1%	51.8%	40.8%	
Nn1c(=O)n(-c2cccc(C(F)(F)F)c2)c(=O)c2cc(-c3ccc(F)cc3F)ccc21	-6.15% (active)	16.5%	5.15% (active)	2.28% (active)	6.49% (active)	-2.03% (active)	5.13% (active)	45.7%	65.2%	24.4%	6.85% (active)	-17.2% (active)	-10.2% (active)	3.65% (active)	17.8	-4.06% (active)	19.4%	-8.9% (active)	17.1%	-35.6% (active)
CC(=O)OC[C@]12CC[C@@H](C(=O)/C=C/c3cccnc3)[C@@H]1[C@H]1CC[C@@H]3[C@@]4(C)CC[C@H](OC(C)=O)C(C)(C)[C@@H]4CC[C@@]3(C)[C@]1(C)CC2	1.02% (active)	-70.5% (active)	53.5%	28.1%	7.8% (active)	-20.3% (active)	23.1%	27.2%	-18.6% (active)	45.7%	13.1%	-66.3% (active)	-40.5% (active)	-71.6% (active)	42.2	29.7%	-52.7% (active)	-4.75% (active)	12.2%	
O=C(/C=C/c1ccc(F)cc1)Nc1cccc2cccnc12	91.6%	97.8%	101%	98.5%	89.4%	97.5%	107%	108%	114%	107%	101%	100%	100%	110%	104	111%	102%	114%	98.5%	108%
C#Cc1nc(/C=C/CCCCCCC(=O)NO)cs1	-34.2% (active)	87.6%	85.2%	73.4%	51.8%	-61.4% (active)	61.6%	-87.8% (active)	81.8%	23.8%	13.1%	22%	-31% (active)	-6.54% (active)	83.2	82.5%	-89.4% (active)	56.6%	62.4%	
